A selection: hits, their analogues and other compounds. The true share with any hit is near 1.4%.
MbtI inh: MbtI salicylate synthase inhibitors, primary screen, biochemical, fluorescence intensity; P9WFX0; inhibition, % (no concentration beside the values); hit rate 0.89% among 100,000; purified MbtI enzyme, fluorescence intensity read-out; AID 493033, 2011; in the data active means inhibition mostly above about 56%, no sharp cut-off; inactive means mostly below about 77%
Target sequence (P9WFX0 whole entry, looked up): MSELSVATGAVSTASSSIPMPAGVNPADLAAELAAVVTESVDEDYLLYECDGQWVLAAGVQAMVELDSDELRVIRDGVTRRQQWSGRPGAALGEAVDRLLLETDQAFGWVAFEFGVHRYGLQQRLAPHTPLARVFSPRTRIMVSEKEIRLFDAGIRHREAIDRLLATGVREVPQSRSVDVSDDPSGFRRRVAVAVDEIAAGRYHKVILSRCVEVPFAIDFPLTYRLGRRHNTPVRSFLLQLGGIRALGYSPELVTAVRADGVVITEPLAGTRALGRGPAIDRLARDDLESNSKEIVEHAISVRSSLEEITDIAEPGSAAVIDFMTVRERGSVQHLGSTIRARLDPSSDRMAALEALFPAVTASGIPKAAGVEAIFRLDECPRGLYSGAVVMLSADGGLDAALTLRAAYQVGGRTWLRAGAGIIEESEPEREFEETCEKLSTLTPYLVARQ
PV pol inh: poliovirus RdRp elongation inhibitors, primary screen, biochemical, fluorescence polarization, total intensity; Genome polyprotein (Poliovirus type 1 (strain Mahoney)), P03300; poliovirus polymerase elongation; hits give low values; % elongation, % (compound at 16.7 µg/mL); hit rate 0.66% among 150,000; AID 588519, 2011; in the data active means % elongation below about 90%
MenB inh: M. tuberculosis MenB inhibitors, primary screen, biochemical, absorbance; 1,4-dihydroxy-2-naphthoyl-CoA synthase (Mycobacterium tuberculosis (strain ATCC 25618 / …; MenB enzyme assay, absorbance read-out; inhibition, % (no concentration beside the values); hit rate 0.43% among 100,000; in the data active means inhibition above about 21%, passing the limit was not always enough
The depositor's hits bear a star; i = inactive; . = not tested or not shown.

SMILES	MbtI inh	PV pol inh	MenB inh
O=C(COc1cccc(-n2cnnn2)c1)N1CCOCC1	-3.4	104.0	-1.2
O=C(CSc1ccccc1)NCCc1ccccc1	-7.8	99.0	-1.6
Cc1ccc2nc(-c3ccc(NC4=CC(=O)CCC4)cc3)sc2c1	90.5	103.0	.
CC(C)(C)C(=O)COC(=O)c1cc(Cl)cc(Cl)c1	-12.7	101.0	.
C=CCn1c(C)c(/C=C/C2=CCN(C)CC2)c2ccccc21	78.8	78.0	-168.4
Cc1ccc(N2NC(=O)CC2=O)cc1C	.	92.0	12.8
S=c1nc(-c2cccs2)cn[nH]1	73.8*	101.0	-33.3
CC1CCN(CN2C(=O)CCC2=O)CC1	-7.3	100.0	-37.9
Cc1ccc(C2=N/C(=C\c3c(C)nn(-c4ccccc4)c3N3CCCC3)C(=O)O2)s1	-1.5	28.0*	-11.2
O=C1CC(c2ccc(Br)cc2)C2=C(CCCC2=O)N1 (configuration not stated)	13.1	100.0	15.7
CCN(CC)P1(=S)N(c2ccccc2)N=C2C=C(C)c3ccccc3N21 (configuration not stated)	91.0	68.0*	-62.8
O=C(c1sc2ccccc2c1Cl)n1cccn1	.	100.0	-12.2
COc1cc2nc(C)n(C(=S)S)c2cc1OC	10.3	78.0*	-25.3
O=C(c1csc2c1CCCCC2)N1CCN(c2ccccc2)CC1	-10.6	101.0	-15.6
COc1ccccc1C/C(C)=N/NC(N)=S	21.0	102.0	-57.0
O=C(Oc1nsnc1N1CCOCC1)c1ccccc1	.	47.0*	-6.5
NS(=O)(=O)c1cccc(S(=O)(=O)c2ccc(Cl)c(Cl)c2)c1	67.0*	99.0	1.5
O=C(COC(=O)Cn1cnc2ccccc2c1=O)NC12CC3CC(CC(C3)C1)C2	-5.6	100.0	-12.6
CCOC(=O)c1sc(C)c2c(=O)[nH]c(-c3ccc(SC)cc3)nc12	63.6*	.	.
O=c1[nH]c2cc3c(cc2[nH]1)OCCO3	83.2	101.0	36.8*
Cc1ccc(NC(=S)N(CC(N)=O)C(C)C)cc1C	12.9	97.0	-19.6
Cc1c(Cl)sn(-c2ccc(Cl)cc2)c1=O	100.6*	101.0	7.0
CCOC(=O)C1=C(CN2CCC(C(=O)OCC)CC2)NC(=O)NC1c1ccc(Cl)cc1 (configuration not stated)	.	108.0	.
CCN(CC)P1(=S)c2c(C)nn(CCC#N)c2N=C(c2ccc(F)cc2)N1C (configuration not stated)	4.5	102.0	6.2
CCOc1ccc(/C=N\n2c(C)nnc2C)cc1	29.7	101.0	1.4
SMILES	MbtI inh	PV pol inh	MenB inh
CN(CCC(N)=O)Cc1ccccc1	-2.5	101.0	38.4*
O=C(NCc1ccco1)c1ccc(-n2cnc3cccnc32)cc1	0.2	105.0	-6.4
CCOC(=O)CSc1nc2ccccc2o1	3.6	98.0	-10.8
C/C(=C/C(=O)O)C(=O)Nc1nc(-c2cccs2)cs1	71.8*	.	-9.5
COCCn1c(=S)[nH]c2sc(C)c(C)c2c1=O	100.5*	80.0*	-48.0
O=C(CSC1=NCCc2ccccc21)c1ccccc1Cl	17.2	68.0*	-17.8
Cc1ccccc1CNC(=O)CCCn1c(=O)c2cccn2c2cccnc21	.	102.0	.
CC1CN(Cc2nc3c([nH]2)c(=O)[nH]c(=O)n3C)CC(C)O1 (configuration not stated)	2.4	100.0	-1.3
CC(=O)Nc1ccc(C(=O)CSc2nnnn2C(C)C)cc1	9.6	102.0	-27.9
COC(=O)c1c(-c2cccs2)csc1NC(=O)COc1ccc(C(C)(C)C)cc1	.	80.0*	.
COc1ccc(NC(=O)c2cc3ccc(O)cc3oc2=Nc2ccc(C(=O)O)cc2)cc1	6.5	107.0	-89.5
O=C(CSC(=O)c1ccccc1)Nc1ccc(C(F)(F)F)cc1	41.8	100.0	.
COc1ccc(OC)c(S(=O)(=O)NCc2nn(-c3ccccc3)nc2C)c1	-9.2	105.0	-23.8
CCC(C)(C)C(=O)Nc1nnc(COC)s1	9.5	101.0	33.0*
CCOC(=O)c1cc(-c2ccccc2)n(CCC(=O)N(C)C2CCCCC2)c1C	-8.2	103.0	-39.5
CC(C)CC(=O)Nc1nc2nc(-c3ccccc3)cc(=O)n2[nH]1	.	102.0	.
O=c1[nH]c(NCCO)c(I)c(=O)[nH]1	68.1*	.	.
N#Cc1c(C(F)(F)F)nc2sc3ccccc3n2c1=N	.	106.0	-26.5
CNC(=S)NC1CCS(=O)(=O)C1 (configuration not stated)	-6.8	100.0	-2.2
CCOc1ccc(NC(=O)CC2C(=O)N(c3cccc(C)c3)C(=O)N2Cc2ccco2)cc1 (configuration not stated)	.	116.0	.
COCc1nnc(NC(=O)Cc2ccccc2)s1	.	100.0	-4.8
CCOC(=O)CS(=O)c1nc2c(c(C(F)(F)F)n1)CCc1ccccc1-2 (configuration not stated)	78.8	104.0	-11.3
O=c1[nH]ccn(-c2ccccc2)c1=O	0.6	103.0	-51.3
O=C(/C=C/Sc1nc2cc(Cl)ccc2s1)c1ccc(F)cc1	43.0	103.0	0.1
O=c1c(=N\O)/c(=N/O)c(=O)c2ccccc12	25.0	60.0*	-12.4
SMILES	MbtI inh	PV pol inh	MenB inh
CCCCCSc1ncnc2c1sc1nc(N3CCOCC3)c3c(c12)CCCC3	.	105.0	.
COC(=O)C1=C(N)OC(OC)=C(C#N)C1c1ccncc1 (configuration not stated)	.	94.0	-17.7
S=c1[nH]nc(CNc2cccc(Cl)c2)o1	83.7*	100.0	-25.5
CCCC(=O)Nc1ncnc2c1ncn2[C@@H]1O[C@@H]2COP(=O)(O)O[C@@H]2C1OC(=O)CCC (some centres not stated)	-2.5	100.0	0.6
CCOC(=O)c1[nH]c(CSc2nnc3ccccn23)c(C(=O)OCC)c1C	-1.9	102.0	-9.4
FC(F)Oc1ccc(NC(=S)NNc2nc3ccccc3[nH]2)cc1	95.5	44.0*	0.7
O=c1[nH]c2cc3c(cc2[nH]c1=O)OCCO3	-47.8	100.0	-15.8
COc1cc2c(cc1OC)C(C(=O)O)CC(=O)N2 (configuration not stated)	-13.2	103.0	-12.2
CC1OS(=O)OC1(c1ccccc1)c1ccccc1 (configuration not stated)	.	89.0*	-16.2
Nc1nnc2cc(C(=O)c3cc(F)ccc3O)cnn12	3.1	96.0	-15.0
CC(=O)n1c(/C=C2/N=C(c3cccs3)OC2=O)cc2ccccc21	-5.3	102.0	-33.4
CCCCCCCCCCCCCC(=O)N[C@H](C)[C@@H](O)c1ccccc1	-11.6	101.0	-4.5
C=C(C)CN(CC)c1nc(N)c2c(N)nc3c(c2c1C#N)CC(=O)N3C12CC3CC(CC(C3)C1)C2	-18.1	102.0	-1.8
CN(C)S(=O)(=O)c1ccc(C(=O)Oc2cc(=O)[nH]c3ccccc23)cc1	-152.0	89.0*	-42.0
Cc1ccc(NC(=O)Cn2c(=O)/c(=C/c3ccc(N(C)C)cc3)s/c2=C\C#N)cc1	16.1	164.0	10.5
CNC(=O)CSc1c(-c2cccs2)[nH]c2ccccc12	.	108.0	-3.8
CC(C)c1ccc(N2C(=O)C=CC2=O)cc1	101.3*	100.0	-1.1
O=c1[nH]c(=S)[nH]c(C(F)(F)F)c1Cc1ccc(Cl)c(Cl)c1	-9.2	103.0	0.8
Cc1cc(C(C)(C)C)ccc1OCC(O)CNC1CCC(O)CC1 (configuration not stated)	6.6	97.0	-33.6
O=c1c2ccccc2[nH]c(=S)n1C1CCCC1	-7.2	105.0	3.1
CCC(=O)Nc1ccc2c(C)cc(C)nc2n1	.	105.0	-1.8
O=c1cc(CCl)c2c(ccc3ccccc32)o1	48.5	103.0	.
CCOc1cc(C(=S)N2CCOCC2)ccc1OC	.	65.0*	-21.3
S=c1[nH]ccn1Cc1ccccc1	67.9*	102.0	-1.4
CN(CCC#N)CC1Cc2ccccc2O1 (configuration not stated)	-0.6	103.0	44.5*

Source: PubChem (ICCB-Longwood Screening Facility, Harvard Medical School)
